# Several values for one entry are separate records, joined by “and”; a condition that tells them apart may be missing. Equal entries are not always repeated. Inconclusive results are not listed. For part of these data: Results with a measured potency or affinity are listed apart. Activity calls are given as the source filed them. Unless noted, no rule for the calls is given here.
# Columns and labels:
# [1] = liver-stage malaria parasite load reduction – cell-based, known kinase inhibitor set, luminescence, hepatoma host viability (AID 624392); conditions: Plasmodium liver stage in hepatoma cells, luciferase luminescence, concentration not given here; liver cell % of control: measured here: host liver cell viability; parasite % of control: stronger effect = lower value;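 also: infected cells incubated roughly two days before readout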
# [2] = viability loss with induced miR-34 in A549 – imaging, A549 dox-inducible miR-34, nuclei and caspase counts, primary screen (AID 1347080;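 active = compounds whose cell count with miR-34 switched on is under 0.7 times the count with it off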); conditions: A549 miR-34 inducible, Hoechst nuclei count, 48 h
# [3] = MELAS cybrid and Rieske KO viability enhancers – cell-based, MELAS cybrids, Rieske KO mouse fibroblasts, CellTiter-Glo, primary screen (AID 1508586;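 active = mean z-score across replicates of 1.96 or higher in either the MELAS or the Rieske mutant cell line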;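 also: z relative to plate mean and SD of compound and empty wells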); conditions: low glucose
# [4] = blockers of polyQ-driven CASP3 activation – cell-based (AID 1583); conditions: polyglutamine-induced caspase-3 activation, cell assay; stronger effect = higher value;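 tested at 10 µM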
# [5] = yeast 75Q aggregation reduction – 75Q-TubU reporter (AID 1593); conditions: Yeast 75Q polyglutamine aggregation reporter
# [6] = restoration of touch response, mutant HTT neurons – whole organism, C. elegans mechanosensory neurons, N-terminal huntingtin (AID 1599); conditions: C. elegans polyQ-huntingtin mechanosensory neurons, stronger effect = higher value
# [7] = blockers of cytochrome c efflux from mitochondria – biochemical, purified mitochondria (AID 1603); conditions: stronger effect = lower value;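 also: mouse liver mitochondria challenged with calcium chloride; signal normalized to the plate average as 100%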
# [8] = polyglutamine aggregate formation blockers (AID 1604); conditions: polyglutamine-induced protein aggregation inhibition assay; stronger effect = higher value; tested at 2.5 µM
# [9] = rescue of PC12 cells from polyQ htt toxicity – LDH release (AID 1610); conditions: PC12 mutant huntingtin toxicity, final LDH at 4 uM, stronger effect = lower value
# [10] = glutamate transport activators, MN-1 cells, MN-1 cell line (AID 1612); conditions: MN-1 motor neuron cells, stronger effect = higher value;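 also: tested at 1 µM final; 0% = mean of DMSO vehicle wells on each plate; positive means more glutamate uptake than control and negative means less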
# [11] = 75Q-TubH aggregate inhibition, S. cerevisiae, yeast (AID 1616); conditions: S. cerevisiae 75Q-TubH polyglutamine aggregation suppression; stronger effect = higher value
# [12] = compounds altering circadian rhythm period length – cell-based, LOPAC library, luminescence reporter (AID 2774); conditions: circadian reporter cells, at 7 µM, actives lie on both sides;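 also: values are relative to mean of DMSO wells on each plate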
# [13] = tested on: Hepatitis C virus NS3 helicase; test: blockers of NS3h binding to ssDNA – biochemical, fluorescence polarization, LOPAC1280 library, primary screen (AID 687035; in the data active = inhibition above about 37%); conditions: Purified HCV NS3 helicase, Cy5-dT15 ssDNA binding fluorescence polarization; stronger effect = higher value; concentration not given here
# [14] = compounds altering Cy5-DNA-NS3h complex signal – biochemical, LOPAC1280, artefact control for HCV NS3 helicase inhibitor project (AID 687037); conditions: Cy5-DNA-NS3h complex fluorescence interference counterscreen
# [15] = galactose survival enhancers in mitochondrial complex I cybrids – cell-based, galactose medium, ATP luminescence, primary screen (AID 1645843;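 active = z-score of at least 1.8 in each of two replicates, scored against plate mean and spread of sample wells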;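 also: positive z means more ATP and so rescue of galactose-driven cybrid death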); conditions: complex I mutant cybrid cells, 72 h, stronger effect = higher value
# [16] = GFP-Q80 aggregate reduction, neuronal-like cells, cell-based, NGF-treated PC12, GFPQ80 (AID 1614); conditions: PC12 NGF-treated GFP-polyQ80 inclusion reduction;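 also: lower means fewer inclusions and 0 means no inclusions at all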
# [17] = compounds altering viability of human ES cells (AID 493140); conditions: human embryonic stem cell survival screen; stronger effect = higher value;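 also: cells exposed to compounds for four days before counting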
# [18] = P. berghei load reduction in hepatocytes – cell-based, HepG2, luciferase luminescence, HepG2 viability, primary screen (AID 624349; in the data active = parasite load remaining mostly below about 12%, no sharp cut-off; inactive = mostly above about 10%;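 also: 100% = mean of DMSO negative control wells on the same plate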); conditions: P. berghei liver stage in HepG2, luciferase luminescence, concentration not given here; parasite load remaining: stronger effect = lower value; viability: measured here: HepG2 viability without parasites
# [19] = molecular target: Mitogen-activated protein kinase 7 (Homo sapiens) (UniProt Q13164); test: Gal4-ERK5 driven luciferase induction – cell-based, HTS, primary screen (AID 1508626;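 active = luciferase signal above three times the same-plate solvent-only control wells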;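 also: luciferase driven by Gal4-ERK5 fusion binding five Gal4 sites before minimal TATA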); conditions: HeLa Gal4-ERK5 transactivation, 18 h, at 5 µM, stronger effect = higher value
# Mitogen-activated protein kinase 7 (Homo sapiens), sequence (Q13164 whole entry, looked up, the tested form may be a part): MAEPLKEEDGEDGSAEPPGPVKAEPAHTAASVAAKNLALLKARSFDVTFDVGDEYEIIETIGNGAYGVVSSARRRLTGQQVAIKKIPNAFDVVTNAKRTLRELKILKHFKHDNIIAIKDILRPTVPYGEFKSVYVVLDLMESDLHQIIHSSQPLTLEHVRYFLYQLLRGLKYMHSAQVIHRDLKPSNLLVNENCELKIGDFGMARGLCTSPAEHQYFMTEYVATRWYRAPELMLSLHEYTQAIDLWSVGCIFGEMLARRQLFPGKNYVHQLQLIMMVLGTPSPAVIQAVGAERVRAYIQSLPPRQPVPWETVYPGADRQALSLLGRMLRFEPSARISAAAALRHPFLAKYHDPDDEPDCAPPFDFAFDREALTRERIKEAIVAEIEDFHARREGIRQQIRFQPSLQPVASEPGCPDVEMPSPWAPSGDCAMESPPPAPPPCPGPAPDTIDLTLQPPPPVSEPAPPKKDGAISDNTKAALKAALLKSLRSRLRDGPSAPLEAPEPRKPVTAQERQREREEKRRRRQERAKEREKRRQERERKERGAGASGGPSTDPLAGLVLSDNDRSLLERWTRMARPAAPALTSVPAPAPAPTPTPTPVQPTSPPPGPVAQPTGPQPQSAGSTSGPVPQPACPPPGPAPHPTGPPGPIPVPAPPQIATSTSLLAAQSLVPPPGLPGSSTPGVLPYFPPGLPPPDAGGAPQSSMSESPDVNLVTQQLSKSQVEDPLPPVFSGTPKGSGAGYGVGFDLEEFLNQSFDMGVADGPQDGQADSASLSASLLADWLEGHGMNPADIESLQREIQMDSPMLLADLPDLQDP
# [20] = stronger effect = lower value, cell number ratio, induced over uninduced
# [21] = measured here: relative caspase fold change +Dox/-Dox
# [22] = measured here: total cells with miR-34 induction, stronger effect = lower value
# [23] = measured here: total cells without miR-34 induction
# [24] = MELAS cybrid survival, CellTiter-Glo 48 h, stronger effect = higher value
# [25] = Rieske KO mouse fibroblast survival, CellTiter-Glo 72 h
structure (smiles),measurement,setting,value
CCn1c(-c2nonc2N)nc2c(C#CC(C)(C)O)ncc(OCC3CCCNC3)c21 (configuration not stated),liver cell % of control,[1],56.6% and 72.4% and 90.5%
same,parasite % of control,[1],1.73% (inactive) and 5.98% (inactive) and 27.8% (inactive)
same,fold change,[2]; [20],0.949 (inactive)
same,fold change,[2]; [21],0.738
same,cell count,[2]; [22],6620
same,cell count,[2]; [23],6980
same,z-score,[3]; [24],-0.704 (inactive)
same,z-score,[3]; [25],0.217
CCCCCCCCCCCCCCCCCC(=O)OC(CC(=O)O)C[N+](C)(C)C (configuration not stated),inhibition,[4],-2.46%
same,score,[5],0.53
same,rescue above control,[6],6.57
same,cytochrome c release ratio,[7],4.04
same,inhibition of aggregation,[8],52.4%
same,normalised LDH release,[9],0.986
same,glutamate uptake change,[10],-11.2%
same,aggregation suppression score,[11],-0.125
same,period change,[12],-0.05 h (inactive)
same,inhibition,[13],-2% (inactive)
same,fluorescence ratio (interference),[14],1 (inactive)
same,fold change,[2]; [20],0.979 (inactive)
same,fold change,[2]; [21],0.6
same,cell count,[2]; [22],4490
same,cell count,[2]; [23],4590
same,z-score,[15],-1.38 (inactive)
COc1ccc(-c2cc(=O)c3c(O)cc(O)cc3o2)cc1,inhibition,[4],-17.1%
same,score,[5],1.2
same,rescue above control,[6],10.4
same,cytochrome c release ratio,[7],0.89
same,inhibition of aggregation,[8],41.2%
same,glutamate uptake change,[10],-9.64%
same,inclusion score,[16],2
same,aggregation suppression score,[11],0.73
same,survival,[17],3.33 (inactive)
same,parasite load remaining,[18],73.8% (inactive) and 91.5% (inactive)
same,viability,[18],92.5% and 92.4%
same,fold change,[2]; [20],0.79 (inactive)
same,fold change,[2]; [21],1.12
same,cell count,[2]; [22],7540
same,cell count,[2]; [23],9550
same,luciferase signal,[19],40 AU (inactive)
C=C1c2c(Cl)ccc(O)c2C(O)=C2C(=O)[C@]3(O)C(O)=C(C(N)=O)C(=O)[C@@H](N(C)C)[C@@H]3[C@@H](O)C12 (some centres not stated),parasite load remaining,[18],61.4% (inactive)
same,viability,[18],104%
same,fold change,[2]; [20],0.684 (active)
same,fold change,[2]; [21],2.93
same,cell count,[2]; [22],5870
same,cell count,[2]; [23],8580
same,z-score,[3]; [24],-2.33 (inactive)
same,z-score,[3]; [25],-2.53
CC(C)CCN1c2nc(Nc3cc(F)c(O)c(F)c3)ncc2N(C)C(=O)C1C (configuration not stated),liver cell % of control,[1],87.7% and 90.4% and 106%
same,parasite % of control,[1],35.4% (inactive) and 66.2% (inactive) and 39.4% (inactive)
same,fold change,[2]; [20],1.05 (inactive)
same,fold change,[2]; [21],0.299
same,cell count,[2]; [22],2560
same,cell count,[2]; [23],2450
same,z-score,[3]; [24],0.0608 (inactive)
same,z-score,[3]; [25],-0.296
Cc1ccccc1-n1c(Cn2nc(-c3cccc(O)c3)c3c(N)ncnc32)nc2cccc(C)c2c1=O,liver cell % of control,[1],93.6% and 86.4% and 105%
same,parasite % of control,[1],34.6% (inactive) and 44.4% (inactive) and 71.3% (inactive)
same,fold change,[2]; [20],0.979 (inactive)
same,fold change,[2]; [21],0.801
same,cell count,[2]; [22],7710
same,cell count,[2]; [23],7880
same,z-score,[3]; [24],-0.245 (inactive)
same,z-score,[3]; [25],-0.436
COc1cc(N)c(Cl)cc1C(=O)N[C@H]1CCN(CCCOc2ccc(F)cc2)C[C@H]1OC,parasite load remaining,[18],43.8% (inactive)
same,viability,[18],91.1%
same,fold change,[2]; [20],0.886 (inactive)
same,fold change,[2]; [21],2.08
same,cell count,[2]; [22],7400
same,cell count,[2]; [23],8350
same,z-score,[3]; [24],-0.0533 (inactive)
same,z-score,[3]; [25],0.31

# Reference: PubChem BioAssay
